ALOX15 inhib: 15-hLO (ALOX15) enzyme inhibition; purified 15hLO-1, xylenol orange hydroperoxide absorbance; AID 887; P16050; Potency, µM (top dose mostly 57.1 µM), without a hit: top-dose activity change, negative = inhibition, usual class: inhibitors; 1.4% of 74,000 active; further: nearly all actives have a fitted effect of over 55% in size
Target sequence (P16050 whole entry, looked up): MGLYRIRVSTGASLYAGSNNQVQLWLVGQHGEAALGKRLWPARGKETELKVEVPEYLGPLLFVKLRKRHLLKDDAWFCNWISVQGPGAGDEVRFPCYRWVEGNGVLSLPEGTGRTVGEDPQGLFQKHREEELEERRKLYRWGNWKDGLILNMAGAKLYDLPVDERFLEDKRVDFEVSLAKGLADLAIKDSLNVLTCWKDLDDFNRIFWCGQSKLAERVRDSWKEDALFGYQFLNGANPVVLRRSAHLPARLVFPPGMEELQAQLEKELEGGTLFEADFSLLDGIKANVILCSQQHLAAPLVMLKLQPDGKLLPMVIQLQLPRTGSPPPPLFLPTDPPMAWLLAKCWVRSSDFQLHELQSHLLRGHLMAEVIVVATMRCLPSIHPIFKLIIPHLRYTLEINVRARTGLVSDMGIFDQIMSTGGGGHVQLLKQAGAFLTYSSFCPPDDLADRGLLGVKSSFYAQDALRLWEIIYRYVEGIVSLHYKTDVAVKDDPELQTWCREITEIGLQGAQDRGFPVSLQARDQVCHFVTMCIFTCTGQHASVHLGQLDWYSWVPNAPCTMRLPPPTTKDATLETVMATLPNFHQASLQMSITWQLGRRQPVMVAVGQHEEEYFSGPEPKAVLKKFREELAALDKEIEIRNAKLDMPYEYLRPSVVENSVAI
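Hydroperoxide formed from arachidonic acid (50 uM) by purified human 15hLO-1 (40 nM) oxidizes ferrous iron, and the ferric-xylenol orange complex is read at 573 versus 405 nm. Compounds were preincubated 15 min; reaction ran 6 min at room temperature.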
15-hLO-2 inh: blocks human 15-lipoxygenase 2 activity. purified 15hLO-2, xylenol orange hydroperoxide absorbance. Potency, µM (highest dose often 57.1 µM), for inactives: top-dose activity change, negative = inhibition, usual class: inhibitors. 0.56% of 110,000 active. AID 881; further: nearly all actives have a fitted effect of over 60% in size
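Screening format was qHTS against 50 nM purified 15hLO-2 in Hepes pH 7.5 with detergent. Activity follows hydroperoxide formation from 45 uM arachidonic acid, measured as 573:405 nm absorbance ratio of the ferric-xylenol orange complex.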
Numbers without * were called inactive; ? = inconclusive; · = not tested or not shown; [ ] = dose if it differs, or a comment. This is one part of a sample in which hits are shown more often than they occur. The call rests on the fitted dose curve; in most records, active means well fitted inhibition curve with a large enough effect; inconclusive means small, poorly fitted or top-dose-only effect; inactive means no such curve, though single readings can be large or run the other way. On the % scale 0 is the no-effect control and ±100 the full control effect; potency means the concentration at half of the fitted maximal effect.

SMILES	ALOX15 inhib	15-hLO-2 inh
CCCN(CCC)c1nc(NC2CCN(C(=O)OCC)CC2)nc(OC)n1	32µM*	57%
N.N.N.N.N.N.N.N.N.N.N.N.N.N.O.O.[Ru].[Ru].[Ru]	-51%	-4%
CC(=O)Nc1ccc(N/C=C/C(=O)c2ccco2)cc1	-10%	1%
COC(=O)CN1C(=O)S/C(=C/c2ccc(N3CCCCC3)o2)C1=O	·	13µM*
O=C(c1ccco1)N1CCC[C@@]2(CCN(C(c3ccccc3)c3ccccc3)C2)C1	-23%	-14%
CC(C)c1ccc(O)c(O)c(=O)c1 (tested in a mixture with another compound)	-15%[11.4 µM]	4µM*
Cn1cccc1C(=O)N1CCC[C@@]2(CCN(Cc3cc(C(F)(F)F)cc(C(F)(F)F)c3)C2)C1	-5%	11%
CCCc1cc(-c2[nH]ncc2-c2ccc3c(c2)OCCCO3)c(O)cc1OC	·	13%
Nc1nc2c([nH]c(=S)n2C2OC(CO)C(O)C2O)c(=O)[nH]1 (configuration not stated)	-10%	12%
Cc1nc2sc3c(c2c(=O)o1)CCCC3	-3%	-12%
N#C/C(=C\c1ccc(N2CCOCC2)o1)c1ccccc1	·	10µM*
O=C(NCc1ccco1)c1ccc2nc3sc4c(c3c(=O)n2c1)CCCC4	32µM*	?
O=[N+]([O-])c1cc(Cl)ccc1NCCNc1ncc(C(F)(F)F)cc1Cl	·	15%
CC1=CC2=C(OC1N(C)C)c1cccc3cccc(c13)C2=O (configuration not stated)	7.9µM*	-14%
O=C1NC(c2ccco2)Nc2ccccc21 (configuration not stated)	-16%	4%
CN1CCN(c2ncc3nc(-c4ccccc4)c(=O)n(CCc4ccccc4)c3n2)CC1	?	36%
O=c1c(-c2ccc(F)cc2)nc2cnc(N3CCNCC3)nc2n1-c1ccccc1	-1%	49%
Nc1cccc2cc(S(=O)(=O)Nc3ccc(C(=O)O)cc3)ccc12	5%[11.4 µM]	-9%[11.4 µM]
O=c1cnnc(SCCc2ccccc2)[nH]1	4µM*	6%[11.4 µM]
O=C1c2ccccc2NC(c2ccc(Cl)cc2Cl)N1Cc1ccccc1 (configuration not stated)	·	-5%
COc1cccc2c1[C@H](CO)N1[C@H](C#N)[C@@H]3C[C@H](C(=O)O)[C@@H]([C@@H]1C2)N3C	27%[11.4 µM]	-2%[11.4 µM]
CCCCCCCCCCCCCCCC(=O)OCC(O)C1OC(=O)C(O)=C1O (configuration not stated)	·	8.9µM*
CC(C)(CC(=O)Nc1ccccc1)C(=O)O	3%[11.4 µM]	13%[11.4 µM]
CCOC(=O)C1=C(Cc2ccc(OC)cc2)C(=O)c2ccccc2C1=O	·	13µM*
COc1ccc(NC(=O)N(Cc2cc3cc(OC)ccc3[nH]c2=O)CC2CCCO2)cc1 (configuration not stated)	20µM*	6%
SMILES	ALOX15 inhib	15-hLO-2 inh
Cn1cnc2c(sc3nc(N4CCOCC4)c4c(c32)CC(C)(C)OC4)c1=O	4%	·
CN1/C(=C\P(=O)(N(C)C)N(C)C)C(C)(C)c2ccccc21	-1%	8%
Cc1cccc(NC(=O)CN2C(=O)COc3ccc(Cl)cc32)c1	5µM*	-5%
C[C@@H]1OC(OC2C(OC3CC[C@@]4(C)C5CC=C6C7CC(C)(C)CC[C@@]7(C(=O)O)CCC6(C)C5(C)CCC4[C@]3(C)CO)OCC(O)C2O)C(O)C(O)C1O (some centres not stated)	-10%	-13%
Cn1cccc1Cc1nnc(SCC(=O)Nc2ccccc2F)n1CCc1ccccc1	16µM*	·
CCOC(=O)C(C(C)=O)c1c(Br)c(O)c(O)c2c(C(=O)c3ccc(C)cc3)coc12 (configuration not stated)	2µM*	?
COc1cc(N=c2ssnc2Cl)c(OC)cc1Cl	·	25µM*
Nc1ccn([C@@H]2O[C@@H](CO)[C@@H](O)[C@H]2O)c(=O)n1	7%	6%
Cn1c(=O)c(-c2ccc(Cl)cc2)nc2cnc(N3CCNCC3)nc21	?	27%
COc1ccc(OC)c(N=C2C(=O)Nc3ccccc32)c1	10%	3%
CCCSC1=N/C(=C\c2ccsc2)C(=O)S1	-22%	-21%
NC(=O)c1sc(=S)n(-c2ccc(Br)cc2)c1N	10µM*	-9%
COc1cc2c(cc1OC)-c1nnc(-c3cccs3)n1C(C)(C)C2	-7%	·
COCCn1c(=O)c(-c2ccccc2)nc2cnc(N3CCNCC3)nc21	6%	4%
c1ccc2c(c1)nnn2Cc1nnc2sc(-c3ccc4c(c3)OCCO4)nn12	13µM*	3%[2.29 µM]
COc1cccc(O)c1O	0.79µM*	?
CCCn1c(-c2ccc(F)cc2)nc2c(NCCCN(C)C)nc(C)nc21	-23%	44%
CCOc1ccc(N(CC(=O)N/N=C/c2cc([N+](=O)[O-])ccc2Cl)S(C)(=O)=O)cc1	·	-5%
COc1ccc2[nH]c(=O)c(CN(Cc3ccco3)C(c3nnnn3Cc3ccccc3)C(C)C)cc2c1 (configuration not stated)	·	0%
CCOC(=O)C1=C(C)N(CC(C)C)C(=O)/C1=C\c1ccc(OCC(=O)Nc2ccccc2)cc1	·	-25%
C/C=C\C1=C(CO)[C@H](O)[C@H]2OC2[C@@H]1O (some centres not stated)	2%[11.4 µM]	·
N#CCCn1c(=O)c(-c2ccc(Cl)cc2)nc2cnc(OCc3ccccc3)nc21	0%	3%
Nc1ccccc1S[C@@H](C[N+](=O)[O-])c1ccc2c(c1)OCO2	2.5µM*	-19%[11.4 µM]
CCCc1ccc(/C=C2\C(=O)c3ccccc3C(O)=C2C(=O)OCC)cc1	·	6.3µM*
O=c1c(-c2ccccc2)nc2cncnc2n1Cc1ccccc1	-2%	11%
SMILES	ALOX15 inhib	15-hLO-2 inh
C[C@H](O)[C@H](O)[C@@H]1CNc2nc(N)[nH]c(=O)c2N1	25%	-16%
CCOC(=O)N1CCN(c2c(F)cc3[nH]c(=S)[nH]c3c2Br)CC1	?	13µM*
COc1ccc2[nH]cc(CCNc3cc(-c4cccnc4)ncn3)c2c1	20µM*	?
C[C@@H]1OC(OC2CC[C@@]3(C)C(CC[C@@]4(C)C3CC=C3C5CC(C)(C)CC[C@]5(C(=O)OC5OCC(O)[C@@H](O)[C@@H]5OC5O[C@@H](C)[C@H](O[C@H]6OC(CO)C(O)C(O)C6O)C(O)C5O)C(O)C[C@@]34C)C2(C)C)C(O)C(O)[C@H]1OC1OCC(O)C(O)[C@H]1O (some centres not stated)	-10%	-27%
CN(C)c1ccc(C=Nc2ccccc2)cc1	·	-3%
CCOC(=O)c1ccccc1N/C=C1\CCCC1=O	-6%	3%
CC[C@]1(O)C[C@H]2CN(CCc3c([nH]c4ccccc34)[C@](C(=O)OC)(c3cc4c(cc3OC)N(C)[C@@H]3[C@](O)(C(=O)OC)[C@H](OC(C)=O)[C@]5(CC)C=CCN6CC[C@]43[C@@H]65)C2)C1	?	36%
COc1ccc(COC(=O)N/N=C2/C[C@@H](O)[C@@H](O)[C@@H]3[C@@H]4C(=O)N([C@@H](C)c5ccccc5)C(=O)[C@H]4CC[C@H]23)cc1	13%[11.4 µM]	·
O[C@@H](c1cc([C@@]23C[C@H]4CC[C@@H]2C[C@H](C4)C3)nc2c(Cl)cc(Cl)cc12)[C@@H]1CCCCN1	11%[11.4 µM]	12%[11.4 µM]
COC(=O)/C(=C1\OC(=O)C(c2ccccc2)C1=O)c1ccccc1 (configuration not stated)	0%	-8%
CCOC(=O)c1cccc(NC(=O)CSc2nnc(COc3ccccc3)n2CC)c1	1%	-10%
CCC1=C(C[C@H]2NCCc3ccccc32)C[C@@H]2c3cc(OC)c(OC)cc3CCN2C1	-17%[11.4 µM]	1%[11.4 µM]
Cc1ccc(C)n1NC(=O)c1cccs1	16µM*	-12%
O=c1cnc2cnc(Oc3cccc(Cl)c3)nc2n1Cc1ccc(F)cc1	-23%	-15%
C=CCn1c(SCC(=O)NCc2ccco2)nc2sc3c(c2c1=O)CCCC3	·	1%
O=c1c[n+](CC[n+]2cc(=O)o[nH]2)[nH]o1	1%[11.4 µM]	-2%[11.4 µM]
CCNC(=O)c1sc(=S)n(-c2ccc(C)cc2)c1N	·	-19%

Screens deposited in PubChem BioAssay by National Center for Advancing Translational Sciences (NCATS).
